Results on 21 molecules are retold here after PubChem BioAssay (EPA / NIEHS).

Assay [1] deals with human AMP-activated Protein Kinase, alpha 1 (AMPKa1), PRKAA1 (gene 5562) (UniProt Q13131). The assay can be described thus: NVS_ENZ_hAMPKa1: NovaScreen (NVS) Enzymatic Assay for human AMP-activated Protein Kinase, alpha 1 (AMPKa1) (AID 2283130). The method, boiled down: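 Compounds were screened in duplicate at 25 uM, and those reaching ~30% inhibition were titrated up to 50 uM. The enzyme was recombinant human AMPKα1, and kinase turnover was read by fluorescence/mobility shift 1 h post-dosing as loss of signal versus DMSO.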
Chain of human AMP-activated Protein Kinase, alpha 1 (AMPKa1), PRKAA1 (gene 5562) (Q13131 whole entry, looked up): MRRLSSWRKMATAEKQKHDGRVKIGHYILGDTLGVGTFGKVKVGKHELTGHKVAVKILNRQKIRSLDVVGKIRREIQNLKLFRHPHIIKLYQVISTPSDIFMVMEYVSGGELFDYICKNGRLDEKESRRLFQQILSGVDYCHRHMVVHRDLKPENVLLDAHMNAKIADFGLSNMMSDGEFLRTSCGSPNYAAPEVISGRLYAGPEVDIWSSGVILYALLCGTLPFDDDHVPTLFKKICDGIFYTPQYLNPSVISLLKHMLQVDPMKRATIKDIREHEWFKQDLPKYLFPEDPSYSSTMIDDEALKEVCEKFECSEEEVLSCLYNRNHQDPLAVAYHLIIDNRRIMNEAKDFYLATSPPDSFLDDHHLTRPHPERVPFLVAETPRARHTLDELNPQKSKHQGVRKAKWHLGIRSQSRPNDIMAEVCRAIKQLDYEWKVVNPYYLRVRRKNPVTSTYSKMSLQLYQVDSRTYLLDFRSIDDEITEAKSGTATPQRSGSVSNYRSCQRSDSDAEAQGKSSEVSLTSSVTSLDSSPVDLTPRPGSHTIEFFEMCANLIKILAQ

The target of assay [2] is human Caspase 2 (CASP2), CASP2 (gene 835) (UniProt P42575). Kind of assay: NVS_ENZ_hCASP2: NovaScreen (NVS) Enzymatic Assay for human Caspase 2 (CASP2) (AID 2283135). The method, boiled down:
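Single-point duplicate testing at 25 uM preceded concentration series topping at 50 uM. Activity of the recombinant E. coli-derived protease was followed by fluorescent substrate cleavage 1 h post-dosing, relative to DMSO.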

Assay [3] concerns the target human Aurora Kinase A - serine/threonine-protein Kinase 6 (AurA), AURKA (gene 6790) (UniProt O14965). Kind of assay: NVS_ENZ_hAurA: NovaScreen (NVS) Enzymatic Assay for human Aurora Kinase A - serine/threonine-protein Kinase 6 (AurA) (AID 2283142). The method, boiled down:
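Recombinant human AurA activity read by fluorescence after mobility-shift separation of product from substrate; 1 hour incubation. Chemicals first run in duplicate at 25 uM, then concentration series to 50 uM if over threshold; fitted relative to DMSO.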

Assay [4] addresses human p21 Activated Kinase 4 (PAK4), PAK4 (gene 10298) (UniProt O96013). Kind of assay: NVS_ENZ_hPAK4: NovaScreen (NVS) Enzymatic Assay for human p21 Activated Kinase 4 (PAK4) (AID 2283189). The method, boiled down: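 Extracted PAK4 enzyme activity read by fluorescence with mobility-shift separation 1 h after chemical addition. Duplicate single-concentration screen at 25 uM, DMSO as negative control.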

Assay [5] concerns the target human Protein Tyrosine Phosphatase Receptor Type C (PTPRC), PTPRC (gene 5788) (UniProt P08575). The assay can be described thus: NVS_ENZ_hPTPRC: NovaScreen (NVS) Enzymatic Assay for human Protein Tyrosine Phosphatase Receptor Type C (PTPRC) (AID 2283212). The method, boiled down: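 Absorbance-based phosphatase activity of human PTPRC protein extracted from yeast was measured 1 h post-dosing. Compounds first tested at 25 uM in duplicate, then those passing threshold in singleton concentration series to 50 uM.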

Assay [6] addresses Norway rat Vesicular Monoamine Transporter (VMAT2), neurotransmitter transporter, Slc18a2 (gene 25549) (UniProt Q01827). Kind of assay: NVS_TR_rVMAT2: NovaScreen (NVS) Transporter Assay for Norway rat Vesicular Monoamine Transporter (VMAT2), neurotransmitter transporter (AID 2283376).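 Note: actives lower the bound radioligand signal below the DMSO level.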 The method, boiled down: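 Filter-based scintillation counting of radioligand bound to rat forebrain-derived VMAT2 protein, cell-free, 1 h post-dose. Signal loss relative to DMSO control scored; single-concentration duplicate screen (25 uM) followed by concentration-response testing of actives.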

The target of assay [7] is human Fibroblast Growth Factor Receptor 1 (FGFR1), FGFR1 (gene 2260) (UniProt P11362). Kind of assay: NVS_ENZ_hFGFR1: NovaScreen (NVS) Enzymatic Assay for human Fibroblast Growth Factor Receptor 1 (FGFR1) (AID 2283159).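 For AC50: hits lower the signal so potencies describe inhibitors of the kinase.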 In short, it runs like this: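 Cell-free recombinant kinase with fluorescent substrate, product separated by electrophoretic mobility shift; read 1 hour after dosing, loss of signal relative to DMSO. Initial screen in duplicate at 25 uM, actives followed in concentration series.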

Assay [8] has as its target human Phosphatase and Tensin Homolog (PTEN), PTEN (gene 5728) (UniProt P60484). The assay can be described thus: NVS_ENZ_hPTEN: NovaScreen (NVS) Enzymatic Assay for human Phosphatase and Tensin Homolog (PTEN) (AID 2283203). The method, boiled down: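 Loss of fluorescent product signal after mobility-shift separation reports PTEN activity, recombinant human enzyme, 1 h after compound addition. Single 25 uM duplicate screen, then concentration-response on actives; DMSO baseline.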

Assay [9] deals with human Protein Tyrosine Phosphatase Non-receptor Type 2 (PTPN2), PTPN2 (gene 5771) (UniProt P17706). The assay can be described thus: NVS_ENZ_hPTPN2: NovaScreen (NVS) Enzymatic Assay for human Protein Tyrosine Phosphatase Non-receptor Type 2 (PTPN2) (AID 2283207). In short, it runs like this:
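Activity measured as fluorescence after mobility-shift separation of substrate and product, 1 h after compound. Duplicate single-point 25 uM primary testing, concentration series for actives; inhibition scored as signal loss relative to DMSO baseline.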

Assay [10] has as its target bovine Gamma-Aminobutyric Acid Type A Receptor BDZ, alpha 1 site (GABARa1), GABRA1 (gene 780973) (UniProt P08219). The assay can be described thus: NVS_LGIC_bGABARa1: NovaScreen (NVS) Ligand-Gated Ion Channel Assay for bovine Gamma-Aminobutyric Acid Type A Receptor BDZ, alpha 1 site (GABARa1) (AID 2283321). In short, it runs like this: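 Bovine cortex membrane preparation, benzodiazepine site on GABA-A alpha1; specific radioligand displacement read after 0.75 h by filtration and scintillation. Screen at 25 uM, then singleton titrations up to 50 uM; DMSO baseline.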

A short description of assay [11]: CCTE_Harrill_HTTr_Apoptosis_PRF_DMEM_12hr: (Pilot) CCTE's 12-hour Apoptosis Assessment for the High-Throughput Transcriptomics (HTTr) Platform, in MCF-7 cells cultured in phenol red-free DMEM + 10% charcoal-stripped fetal bovine serum, Harrill Lab (AID 2283985; active = hit-call score of the fitted dose curve at least 0.9, where 1 is the maximum; inactive = score below 0.9). The method, boiled down:
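Caspase-3/7 activity by CellEvent Green high content imaging after 12 h compound exposure (eight concentrations) in MCF-7 grown in phenol red-free DMEM plus 10% charcoal-stripped serum; DMSO as baseline.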

Assay [12] concerns the target human IkappaB Kinase alpha (IKKa), CHUK (gene 1147) (UniProt O15111). Kind of assay: NVS_ENZ_hIKKa: NovaScreen (NVS) Enzymatic Assay for human IkappaB Kinase alpha (IKKa) (AID 2283167). The method, boiled down: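 Compounds first run in duplicate at 25 uM, those meeting threshold (e.g. 30% inhibition) retested to maximum 50 uM. Enzyme activity of recombinant IKKa measured by fluorescence with electrophoretic mobility shift separation, 1 hour post-dosing, DMSO baseline.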

Assay [13] concerns the target rat Gamma-Aminobutyric Acid Type A Receptor BDZ, alpha 6 site (GABARa6), Gabra6 (gene 29708) (UniProt P30191). The assay can be described thus: NVS_LGIC_rGABARa6: NovaScreen (NVS) Ligand-Gated Ion Channel Assay for rat Gamma-Aminobutyric Acid Type A Receptor BDZ, alpha 6 site (GABARa6) (AID 2283339). The method, boiled down:
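Actives from a 25 uM duplicate screen were retested in concentration series (max 50 uM). Specific radioligand displacement from rat cerebellar membranes was counted by filter-based scintillation at 1 h; DMSO served as baseline.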

Assay [14] deals with human Epidermal Growth Factor Receptor (EGFR), EGFR (gene 1956) (UniProt P00533). The assay can be described thus: NVS_ENZ_hEGFR: NovaScreen (NVS) Enzymatic Assay for human Epidermal Growth Factor Receptor (EGFR) (AID 2283151). The method, boiled down:
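Cell-free kinase assay, fluorescence plus electrophoretic mobility shift separating substrate and product, read 1 hour after dosing; loss of signal vs DMSO. Duplicate screen at 25 uM, then concentration-response to 50 uM.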

In assay [15] the target is human Raf-1 Proto-Oncogene, serine/threonine Kinase (RAF1), RAF1 (gene 5894) (UniProt P04049). The assay can be described thus: NVS_ENZ_hRAF1: NovaScreen (NVS) Enzymatic Assay for human Raf-1 Proto-Oncogene, serine/threonine Kinase (RAF1) (AID 2283216). The method, boiled down:
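Single-point screening at 25 uM (duplicate), followed by singleton concentration-response to 50 uM maximum for chemicals exceeding threshold. Enzyme activity from fluorescent substrate-product mobility-shift separation after 1 h, relative to DMSO.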

Assay [16] has as its target human Tyrosine Protein Kinase Receptor Tie-2 (Tie2), TEK (gene 7010) (UniProt Q02763). The assay can be described thus: NVS_ENZ_hTie2: NovaScreen (NVS) Enzymatic Assay for human Tyrosine Protein Kinase Receptor Tie-2 (Tie2) (AID 2283225). The method, boiled down: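 Substrate and product were separated by mobility shift and detected by fluorescence after a 1-hour reaction with recombinant Tie2. Chemicals passing a 25 uM single-point screen were titrated to a maximum of 50 uM. Results were normalized to DMSO baseline.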

In assay [17] the target is Protein deacetylase HDAC6 (Homo sapiens) (UniProt Q9UBN7). The assay can be described thus: NVS_ENZ_hHDAC6: NovaScreen (NVS) Enzymatic Assay for human Histone Deacetylase 6 (HDAC6) (AID 2283164). The method, boiled down:
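Concentration-response runs up to 50 uM followed a duplicate 25 uM single-point screen. Deacetylase activity of recombinant human HDAC6 read by fluorescence after 1 h, with mobility-shift separation of substrate and product; DMSO as baseline.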

The target in another assay is PPP2CA (gene 5515) (UniProt P67775). The assay can be described thus: NVS_ENZ_hPPP2CA: NovaScreen (NVS) Enzymatic Assay for human Protein Phosphatase 2 Aatalytic subunit Alpha (PPP2CA) (AID 2283199). In short, it runs like this: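 Cell-free phosphatase activity: fluorescent substrate turnover by recombinant human enzyme, resolved by mobility shift at 1.33 h. Compounds passing the 25 uM duplicate primary screen were rerun in singleton series with a 50 uM top concentration.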

Assay [18] addresses rat Monoamine Oxidase, MAO-B, Central (MAOBC), Maob (gene 25750) (UniProt P19643). Kind of assay: NVS_ENZ_rMAOBC: NovaScreen (NVS) Enzymatic Assay for rat Monoamine Oxidase, MAO-B, Central (MAOBC) (AID 2283238). The method, boiled down: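 Cell-free radiometric assay, rat brain lysate. Read-out: scintillation counts, 1.17 h post-dosing. Screen 25 uM in duplicate; actives (e.g. ≥30% inhibition) then singleton concentration-response, max 50 uM. Activity loss fitted relative to DMSO.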

Assay [19] concerns the target rat Monoamine Oxidase, MAO-B, Peripheral (MAOBP), Maob (gene 25750) (UniProt P19643). The assay can be described thus: NVS_ENZ_rMAOBP: NovaScreen (NVS) Enzymatic Assay for rat Monoamine Oxidase, MAO-B, Peripheral (MAOBP) (AID 2283242).

Each structure is given as a SMILES string. Records with an inconclusive call do not appear. Activity calls are given as the source filed them. Rule for the calls, unless noted: active = hit-call score of the fitted dose curve at least 0.9, where 1 is the maximum; inconclusive = response in the unintended direction; inactive = score below 0.9.

Chain of human Phosphatase and Tensin Homolog (PTEN), PTEN (gene 5728) (P60484 whole entry, looked up): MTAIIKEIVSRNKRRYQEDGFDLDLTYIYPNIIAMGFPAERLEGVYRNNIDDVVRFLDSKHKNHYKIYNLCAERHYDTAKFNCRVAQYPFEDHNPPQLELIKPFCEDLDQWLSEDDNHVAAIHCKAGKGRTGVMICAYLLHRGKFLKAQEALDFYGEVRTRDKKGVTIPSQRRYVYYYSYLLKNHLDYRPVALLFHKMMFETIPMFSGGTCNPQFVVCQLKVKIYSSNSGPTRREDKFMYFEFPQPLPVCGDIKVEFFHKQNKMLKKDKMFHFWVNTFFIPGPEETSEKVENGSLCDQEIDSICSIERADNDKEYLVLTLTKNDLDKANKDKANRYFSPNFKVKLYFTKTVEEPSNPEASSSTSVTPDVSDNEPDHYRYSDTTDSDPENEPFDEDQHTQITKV
Chain of human IkappaB Kinase alpha (IKKa), CHUK (gene 1147) (O15111 whole entry, looked up): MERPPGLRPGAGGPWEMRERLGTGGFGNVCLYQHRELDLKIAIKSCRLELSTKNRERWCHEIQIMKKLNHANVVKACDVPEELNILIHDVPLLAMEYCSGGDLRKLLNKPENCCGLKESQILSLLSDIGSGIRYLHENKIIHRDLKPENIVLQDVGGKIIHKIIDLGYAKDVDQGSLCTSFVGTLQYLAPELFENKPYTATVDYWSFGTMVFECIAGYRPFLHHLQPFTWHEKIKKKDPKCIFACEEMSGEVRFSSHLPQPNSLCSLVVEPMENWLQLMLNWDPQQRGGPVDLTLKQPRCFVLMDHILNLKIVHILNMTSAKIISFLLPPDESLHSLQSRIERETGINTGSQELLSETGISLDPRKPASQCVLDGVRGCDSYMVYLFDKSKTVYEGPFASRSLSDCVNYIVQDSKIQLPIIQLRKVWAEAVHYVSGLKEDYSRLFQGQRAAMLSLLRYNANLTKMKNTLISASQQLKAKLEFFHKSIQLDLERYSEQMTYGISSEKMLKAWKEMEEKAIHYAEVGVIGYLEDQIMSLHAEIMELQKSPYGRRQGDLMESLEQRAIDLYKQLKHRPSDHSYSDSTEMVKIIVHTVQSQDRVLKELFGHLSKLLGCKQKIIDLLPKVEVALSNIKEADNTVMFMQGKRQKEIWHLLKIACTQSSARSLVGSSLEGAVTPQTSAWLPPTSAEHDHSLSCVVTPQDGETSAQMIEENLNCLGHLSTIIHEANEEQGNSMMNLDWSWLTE
Chain of human Caspase 2 (CASP2), CASP2 (gene 835) (P42575 whole entry, looked up): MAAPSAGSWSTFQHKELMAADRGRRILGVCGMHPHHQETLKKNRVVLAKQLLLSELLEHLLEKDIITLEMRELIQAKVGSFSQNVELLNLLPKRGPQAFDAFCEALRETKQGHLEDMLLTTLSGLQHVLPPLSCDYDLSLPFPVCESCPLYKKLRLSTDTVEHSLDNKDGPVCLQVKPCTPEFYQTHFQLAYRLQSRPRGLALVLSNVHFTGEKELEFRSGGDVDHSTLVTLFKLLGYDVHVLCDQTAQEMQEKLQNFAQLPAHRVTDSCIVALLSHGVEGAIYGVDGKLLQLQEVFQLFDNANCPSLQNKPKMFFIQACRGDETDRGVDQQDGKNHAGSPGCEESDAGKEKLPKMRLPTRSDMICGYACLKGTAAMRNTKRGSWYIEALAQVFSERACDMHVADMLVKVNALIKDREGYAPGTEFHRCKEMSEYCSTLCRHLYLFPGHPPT
Chain of human Epidermal Growth Factor Receptor (EGFR), EGFR (gene 1956) (P00533 whole entry, looked up): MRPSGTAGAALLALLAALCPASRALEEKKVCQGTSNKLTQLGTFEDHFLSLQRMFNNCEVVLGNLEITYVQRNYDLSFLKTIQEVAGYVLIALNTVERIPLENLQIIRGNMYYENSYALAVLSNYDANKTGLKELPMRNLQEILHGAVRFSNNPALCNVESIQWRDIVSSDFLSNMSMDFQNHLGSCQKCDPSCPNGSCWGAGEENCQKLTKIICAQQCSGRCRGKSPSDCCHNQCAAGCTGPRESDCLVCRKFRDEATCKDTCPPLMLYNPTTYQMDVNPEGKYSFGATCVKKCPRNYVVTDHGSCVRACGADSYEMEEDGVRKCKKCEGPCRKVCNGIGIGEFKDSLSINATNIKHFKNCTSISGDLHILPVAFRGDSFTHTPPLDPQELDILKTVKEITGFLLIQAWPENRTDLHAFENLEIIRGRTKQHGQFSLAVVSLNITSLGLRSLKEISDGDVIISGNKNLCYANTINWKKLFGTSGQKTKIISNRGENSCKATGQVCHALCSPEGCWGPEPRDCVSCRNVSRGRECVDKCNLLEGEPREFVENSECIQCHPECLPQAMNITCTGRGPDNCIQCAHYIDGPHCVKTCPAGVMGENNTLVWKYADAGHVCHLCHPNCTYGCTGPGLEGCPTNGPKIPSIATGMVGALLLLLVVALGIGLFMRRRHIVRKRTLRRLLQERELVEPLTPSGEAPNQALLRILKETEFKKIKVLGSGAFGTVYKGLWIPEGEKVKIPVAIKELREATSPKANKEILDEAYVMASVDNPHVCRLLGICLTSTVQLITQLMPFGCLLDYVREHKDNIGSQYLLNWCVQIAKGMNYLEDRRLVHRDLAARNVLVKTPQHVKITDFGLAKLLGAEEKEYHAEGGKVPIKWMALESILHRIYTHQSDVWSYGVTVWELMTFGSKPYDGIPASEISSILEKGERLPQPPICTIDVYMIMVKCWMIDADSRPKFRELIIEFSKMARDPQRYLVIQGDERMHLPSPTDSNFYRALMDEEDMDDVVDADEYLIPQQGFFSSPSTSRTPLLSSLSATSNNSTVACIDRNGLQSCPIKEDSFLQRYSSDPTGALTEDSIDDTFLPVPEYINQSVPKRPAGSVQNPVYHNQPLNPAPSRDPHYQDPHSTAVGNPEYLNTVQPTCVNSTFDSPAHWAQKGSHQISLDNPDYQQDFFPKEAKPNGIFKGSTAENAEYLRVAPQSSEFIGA
Chain of Protein deacetylase HDAC6 (Homo sapiens) (Q9UBN7 whole entry, looked up): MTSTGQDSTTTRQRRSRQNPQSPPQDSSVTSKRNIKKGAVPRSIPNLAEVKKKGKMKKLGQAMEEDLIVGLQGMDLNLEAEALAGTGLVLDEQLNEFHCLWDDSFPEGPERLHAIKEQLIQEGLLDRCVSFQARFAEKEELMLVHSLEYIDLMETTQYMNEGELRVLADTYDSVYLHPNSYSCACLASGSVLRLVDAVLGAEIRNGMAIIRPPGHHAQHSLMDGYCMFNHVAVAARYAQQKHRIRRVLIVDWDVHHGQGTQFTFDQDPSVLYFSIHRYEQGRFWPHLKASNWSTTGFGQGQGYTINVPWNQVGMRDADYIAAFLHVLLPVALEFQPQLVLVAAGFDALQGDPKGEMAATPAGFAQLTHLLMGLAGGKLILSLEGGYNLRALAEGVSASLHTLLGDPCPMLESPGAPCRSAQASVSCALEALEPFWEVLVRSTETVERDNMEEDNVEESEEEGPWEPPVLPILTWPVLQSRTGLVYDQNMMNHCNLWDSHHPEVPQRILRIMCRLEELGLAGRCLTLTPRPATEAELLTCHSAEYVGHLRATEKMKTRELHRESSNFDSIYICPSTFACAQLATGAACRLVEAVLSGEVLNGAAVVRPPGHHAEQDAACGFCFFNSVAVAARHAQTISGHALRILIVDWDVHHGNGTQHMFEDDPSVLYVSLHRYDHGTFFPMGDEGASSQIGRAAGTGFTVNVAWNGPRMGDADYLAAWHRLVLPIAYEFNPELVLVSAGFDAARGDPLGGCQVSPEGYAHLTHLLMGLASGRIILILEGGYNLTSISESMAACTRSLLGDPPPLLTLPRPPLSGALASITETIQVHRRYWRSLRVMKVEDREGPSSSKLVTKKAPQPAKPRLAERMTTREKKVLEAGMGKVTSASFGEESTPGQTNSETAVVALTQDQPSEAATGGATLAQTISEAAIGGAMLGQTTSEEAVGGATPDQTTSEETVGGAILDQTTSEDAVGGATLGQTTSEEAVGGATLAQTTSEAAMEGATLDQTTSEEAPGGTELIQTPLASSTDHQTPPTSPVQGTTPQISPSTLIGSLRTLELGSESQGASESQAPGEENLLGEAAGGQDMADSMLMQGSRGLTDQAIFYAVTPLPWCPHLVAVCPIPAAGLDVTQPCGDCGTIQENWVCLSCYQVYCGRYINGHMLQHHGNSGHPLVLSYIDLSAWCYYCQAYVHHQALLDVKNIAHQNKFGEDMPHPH
Chain of bovine Gamma-Aminobutyric Acid Type A Receptor BDZ, alpha 1 site (GABARa1), GABRA1 (gene 780973) (P08219 whole entry, looked up): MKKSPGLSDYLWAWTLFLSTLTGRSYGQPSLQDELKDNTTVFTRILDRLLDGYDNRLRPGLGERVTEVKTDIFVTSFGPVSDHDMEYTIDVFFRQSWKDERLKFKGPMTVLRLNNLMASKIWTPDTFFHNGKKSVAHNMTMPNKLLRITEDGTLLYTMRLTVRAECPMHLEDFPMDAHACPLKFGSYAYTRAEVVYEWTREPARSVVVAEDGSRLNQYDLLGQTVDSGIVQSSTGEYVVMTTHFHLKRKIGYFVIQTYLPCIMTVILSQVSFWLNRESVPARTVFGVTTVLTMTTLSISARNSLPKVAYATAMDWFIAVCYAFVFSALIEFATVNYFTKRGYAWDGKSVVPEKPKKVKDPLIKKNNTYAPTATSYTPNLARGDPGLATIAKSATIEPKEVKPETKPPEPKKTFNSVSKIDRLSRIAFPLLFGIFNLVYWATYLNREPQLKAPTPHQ

Turning to `O=C(NO)C1(NS(=O)(=O)c2ccc(Oc3ccc(F)cc3)cc2)CCOCC1`, the molecule was classed as inactive in [1], in assay [2], in assay [3], in assay [4], in assay [5] and in assay [6].
Take `CCOC(=O)C(C)(C)Oc1ccc(Cl)cc1`: the molecule was called inactive in [1], in assay [3], in assay [7], in assay [8], in [5] and in [11]. Besides, the results for the AC50 in [9] and in assay [10] were 0.218 µM (active) and 25 µM (active), respectively.
With `O=C(OCCOCCOC(=O)c1ccccc1)c1ccccc1`, the outcome in assay [1], in assay [12] and in assay [13] was inactive. Besides, the concentration at half-maximal activity (AC50) – broadly, the concentration giving half of the maximal activity seen – in assay [10] was 1.4 µM (active).
With `O=C(O)c1cccc(Oc2ccccc2)c1`, the molecule was called inactive in assay [1], in assay [3], in [14], in assay [7] and in [8].
Consider `O=C1O[C@H]([C@@H](O)CO)C(O)=C1O`, for which the molecule was classed as inactive in [1].
In the case of `COC(=O)CC(=O)OC`, in assay [2], the call was inactive.
For `CCc1c(C(=O)NN2CCCCC2)nn(-c2ccc(Cl)cc2Cl)c1-c1ccc(Br)cc1`, the molecule was called inactive in assay [1], in assay [3], in assay [14], in assay [12], in assay [4] and in assay [15].
Take `CC1=C(/C=C/C(C)=C/C=C/C(C)=C/CO)C(C)(C)CCC1`: the outcome in assay [1], in assay [3] and in [7] was inactive.
With `c1ccc(C[n+]2cccc3ccccc32)cc1`, the molecule was classed as inactive in assay [1].
As to `Cc1ccc(C(C)(C)C)c(O)c1`, the call in assay [2] and in assay [7] was inactive.
Turning to `C[Si]1(C)O[Si](C)(C)O[Si](C)(C)O[Si](C)(C)O1`, the call in assay [1], in [16], in [13] and in [6] was inactive.
Regarding `Cc1ccc(N)cc1O`, the outcome (in assay [1]; in assay [3]; in assay [14]; in assay [7]; in assay [17]; in the assay with PPP2CA (gene 5515)) was inactive. In addition, the call in assay [15] was inactive.
`Cc1ncc([C@@H](CCCCCCc2ccc3c(n2)NCCC3)CC(=O)O)cn1`: the result in [1], in [3], in [14], in assay [7], in assay [4] and in [8] was inactive. Further, the molecule was called inactive in [9] and in assay [15]. Moreover, the concentration at half-maximal activity (AC50) in assay [17] was 14.9 µM (active).
As to `Cc1[nH]nc2c1N=C(c1ccccc1Cl)c1cc([N+](=O)[O-])ccc1N2`, the concentration at half-maximal activity (AC50) in assay [1] was 17 µM (active); in assay [3], 0.00702 µM (active); in [7], 41.4 µM (active); in assay [4], 9.53 µM (active); in assay [10], 2.29 µM (active).
In the case of `CNCc1cc(F)ccc1Oc1ccc(Cl)c(Cl)c1`, the call in [2] was inactive.
For `Cc1cccc2ccccc12`, the molecule was classed as inactive in assay [2].
As for `CC1(C)NC(=O)NC1=O`, the outcome in assay [1] and in assay [4] was inactive.
With `COc1ccc(OC(F)(F)F)cc1CN[C@H]1CCCN[C@H]1c1ccccc1`, the call in [1], in assay [7] and in [18] was inactive. Besides, the half-maximal activity concentration (AC50) in assay [19] is 36.5 µM (active).
For the molecule `O=c1[nH]cnc2c1ncn2[C@H]1CC[C@@H](CO)O1`, the outcome in assay [1], in assay [3], in [14], in [17], in [12] and in [4] was inactive. Besides, the result in assay [8] and in [9] was inactive.
On to `O=C(O)c1ccccc1C(c1ccc(O)cc1)c1ccc(O)cc1`, for which the call in assay [1], in [15] and in assay [18] was inactive.
In the case of `NCCO`, the molecule was classed as inactive in assay [1], in assay [3], in [14], in assay [7], in assay [17] and in assay [8]. Besides, the call in assay [9], in assay [15] and in [19] was inactive.
